± gives the standard deviation of the averaged measurements. The full ranking holds about 25,000 sequences; the median of “ln(normalized median fluorescence intensity)” is about 8.9, and the highest 2% start at about 10. This is one part of a sample in which the highest values are shown more often than they occur.
Each sequence was assayed on PfAP2-LT AP2 domain (GST-tagged) (assay: gcPBM binding intensity (ln(normalized median fluorescence intensity)); higher = stronger DNA binding).
How it was run: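 After 1 h on an Agilent 4 × 180k array of primer-extended double-stranded 36-bp intergenic genomic probes and negative controls, bound GST-tagged P. falciparum DNA-binding domains were detected with Alexa488 anti-GST antibody and scanned at 488 nm. The domains had been expressed in E. coli, and binding took place in 1× PBS with 1% milk, 0.2 mg/ml BSA, 0.5% salmon testes DNA and 0.03% Triton X-100. Binding intensity is the highest Masliner-normalised natural-log median intensity across replicate spots of either probe orientation.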

Row | Sequence | gcPBM binding intensity (ln)
1 | TTATATTATGGACACACACACAAAAAAAAAAAAAAA [CACACA_site7744] | 9.32 ± 0.51
2 | AAATAATATAAACATACACACACACCGATATATATA [CACACA_site8945] | 9.92 ± 0.17
3 | AAAAAAAAAAAACACACACACATAGACCTCCAATAG [CACACA_site3562] | 9.77 ± 0.25
4 | TAGACTCCCAGACACACACACACACCCATATAATAT [CACACA_site593] | 10.2 ± 0.35
5 | GACAAAAAATTAAAATAAAATAATAATATAATAAAA [GTGCAC_negctrl_site234] | 8.55 ± 0.67
6 | CGCACACGCAGACACACACACACATATAAATAAATA [CACACA_site7101] | 9.74 ± 0.37
7 | CCCACAAAGGAATATACACACATATATATATATATA [CACACA_site4091] | 9.95 ± 0.18
8 | TGAGGTAACTAAATATGTACGTAACGAAGATACATA [XGTACX_site8231] | 8.96 ± 0.5
9 | ATGATATGCAATTTAGTGCATAACAAAATTGGTATA | 8.79 ± 0.5
10 | TTTTTTTAATGATATTGTACATTAATAAAAAATATG [XGTACX_site1719] | 8.12 ± 0.59
11 | AAAAAAATATATAAATGTACATATTGTTTAATTAAT [XGTACX_site3794] | 8.7 ± 0.45
12 | TTAGGTTATAAATACACACACAAAAGAAAAAAAAAA [CACACA_site5625] | 9.23 ± 0.55
13 | AAAAGTTATAGACACACACACATATAAATATAGATT [CACACA_site6617] | 9.57 ± 0.3
14 | ATATCTATGTTTATCTCGAATAACTTAAAAAATTAT [CACACA_negctrl_site1131] | 8.45 ± 0.45
15 | AAAAAAAAAAAACACACACACAAATACAAATACATA [CACACA_site415] | 9.99 ± 0.38
16 | ATTTATGAAAGAAATAGTACACACATAAACATTTGT [XGTACX_site5862] | 9.03 ± 0.36
17 | AGTATACTCAAACACACACACACAAAAAAAAAAAAA [CACACA_site4398] | 9.88 ± 0.58
18 | GTGGAAAAAAATAATTGTACACAATAATAAATATAT [XGTACX_site2414] | 8.87 ± 0.45
19 | AAACTTGTAAGAAACACACACACACCCATATATATA [CACACA_site797] | 9.96 ± 0.15
20 | CATAAATACATACATACACACATATTTATATTTATA [CACACA_site7071] | 9.16 ± 0.4
21 | ATTTTTTTTTTTTTTTTGGGGGGGTATACTTTTAAA [CACACA_negctrl_site1020] | 10.6 ± 0.2
22 | ATATAACATAGACACACACACATATAAATATATTAT [CACACA_site7865] | 9.67 ± 0.14
23 | TTTCCCATAGGAAAAACACACATATATTATATATAA [CACACA_site1981] | 8.57 ± 0.4

Row | Sequence | gcPBM binding intensity (ln)
24 | ATGTAGAGTAATAGTTGTACAAGGTGTATATCTCAT [XGTACX_site6370] | 9.29 ± 0.57
25 | TATTAATACAGACACACACACACACCCAATAAAATA [CACACA_site243] | 10.29 ± 0.05
26 | AAGAACAGAACGTACACACACATATATATATATATA [CACACA_site3457] | 10.2 ± 0.28
27 | ACAGTTTGTCTGAGTAGTACATAAATACTTGAAAGG [XGTACX_site7792] | 8.79 ± 0.45
28 | AAGAAAAGCATAGATGCACACATATATATATATATA [CACACA_site8675] | 10.2 ± 0.32
29 | TATAGATGTGGTTTATGTACATACTATAAAAAATCA [XGTACX_site1400] | 8.7 ± 0.49
30 | AGCTCGGAAAAATTAGCATGCAAAAAAAAAAAAAAA [TGCATGCA_site658] | 8.59 ± 0.58
31 | CACGCATACAGACACACACACACACCCATATATATA [CACACA_site636] | 10.2 ± 0.37
32 | CTAAAATACGGACACACACACACATATATATATATA [CACACA_site6138] | 10.3 ± 0.11
33 | TAAAAAAAAACATATACACACAAAAACGTACACATA [CACACA_site1354] | 9.31 ± 0.3
34 | ATAAAAATATAATTGAGTACATATGAATAGTCCTAT [XGTACX_site6281] | 8.65 ± 0.42
35 | AACTATTACTTTCTTTCACACATTTTTTTTTTTTTT [CACACA_site5355] | 8.94 ± 0.59
36 | AATATTCTATATGATACATGCATGATGGAATAAAAA [TGCATGCA_site980] | 8.93 ± 0.3
37 | AAAATATAGTAACACATACACACATATATATTTATA [CACACA_site2504] | 9.19 ± 0.38
38 | TCTATACCTATTCTTACACACATATGTATAAATATA [CACACA_site6407] | 9.04 ± 0.36
39 | GTAAATTATATAACAAATAAAAATGTACATATATAT [CACACA_negctrl_site408] | 8.88 ± 0.46
40 | TATTAAACTTGACACACACACACACGCATATATAAA [CACACA_site6496] | 10.1 ± 0.14
41 | GTGTAATGCTTATCGGTGCATATATATATATATATA | 10.13 ± 0.021
42 | ATTATGTTTCTTTTTTTTTTTAAAGGATGTCTTTTT [CACACA_negctrl_site974] | 8.62 ± 0.56
43 | TATAAGAAATAAAACCTGATTATAAACCTGTAACCA [CACACA_negctrl_site1302] | 8.63 ± 0.37
44 | ATAAAAATTTAAAAAGAACACACGAAAGAAGGACTT [CACACA_site3929] | 9.01 ± 0.53
45 | CTTACATATTACATATGTACATATACACCTTATGTC [XGTACX_site4679] | 9.19 ± 0.41

Reference: the supplement of paper PMC11417369
